From PubChem BioAssay (EPA / NIEHS)
Results filed as inconclusive are left out. Calls of active or inactive are those of the source. Rule for the calls, unless noted: active = hit-call score of the fitted dose curve at least 0.9, where 1 is the maximum; inactive = score below 0.9.

Columns and labels:
[1] = CCTE_Harrill_HTTr_Viability_MCF7: CCTE's 6-hour Cell Viability Assessment for the High-Throughput Transcriptomics (HTTr) Platform, in MCF-7 cells cultured in DMEM + 10% fetal bovine serum, Harrill Lab (AID 2284010)
In short: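 MCF-7 cells in DMEM + 10% FBS, 384-well, exposed 6 h to an eight-point dilution series. Membrane integrity scored by high-content imaging of propidium iodide exclusion; bidirectional fit versus DMSO.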

[2] = CCTE_Harrill_HTTr_Apoptosis_MCF7: CCTE's 6-hour Apoptosis Assessment for the High-Throughput Transcriptomics (HTTr) Platform, in MCF-7 cells cultured in DMEM + 10% fetal bovine serum, Harrill Lab (AID 2284011)
In short: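 MCF-7 (DMEM + 10% FBS), 384-well; 8-pt dilution series, 6 h chemical exposure; caspase-3/7 activation via CellEvent Caspase 3/7 Green, HCI; bidirectional fit vs DMSO.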

[3] = UKN5_HCS_SBAD2_cell_viability: Viability Assessment in the University of Konstanz (UKN) Leist Lab Neurite Outgrowth Assay in human iPSC-derived immature Dorsal Root Ganglia Neurons (UKN5) (AID 2284056)
In short: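 iPSC-derived immature peripheral neurons (SBAD2) seeded on Matrigel with CHIR99021, SU5402 and DAPT, dosed 1 h later for 24 h. Viability from Hoechst H-33342 and calcein-AM live staining, high-content imaging; bidirectional fit versus DMSO.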

[4] = UKN5_HCS_SBAD2_neurite_outgrowth: University of Konstanz (UKN) Leist Lab Neurite Outgrowth Assay in human iPSC-derived immature Dorsal Root Ganglia Neurons (UKN5) (AID 2284070); conditions: actives raise or lower the signal
In short: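 SBAD2 iPSC-derived immature peripheral neurons on Matrigel, 100.000 cells/cm2, medium with CHIR99021 (1.5 uM), SU5402 (5 uM), DAPT (5 uM); compound added 1 h post-seeding for 24 h. Calcein-AM neurite area by high-content imaging; Hoechst H-33342 viability; bidirectional fit vs DMSO.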

[5] = UKN4_HCS_LUHMES_neurite_outgrowth: University of Konstanz (UKN) Leist Lab Neurite Outgrowth Assay in human LUHMES cells (UKN4) (AID 2284206); conditions: actives raise or lower the signal
In short: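 Human LUHMES neuronal precursors, differentiated 2 days then replated without cAMP and GDNF, exposed to compounds for 24 h. Neurite area imaged by high-content microscopy after calcein-AM live staining; Hoechst H-33342 for viability; bidirectional fit versus DMSO.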

[6] = IUF_NPC1a_proliferation_area_72hr: Leibniz Research Institute for Environmental Medicine (IUF) 72-hour Neural Progenitor Cell Proliferation Area Assay (NPC1a) (AID 2284208)
In short: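 Spheres of 0.3 mm are plated singly in growth-factor medium and exposed from day 0. After three days at 37C and 5% CO2, sphere area is measured by phase contrast imaging, with activity referenced to DMSO.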

[7] = IUF_NPC1_viability_72hr: Viability Assessment at 72 hours in the Leibniz Research Institute for Environmental Medicine (IUF) Neural Progenitor Cell Proliferation Assay (NPC1) (AID 2284209)
In short: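 Single spheres (0.25-0.35 mm) of human fetal cortex-derived neural progenitor cells were grown in proliferation medium with EGF and FGF at 37C and 5% CO2. They were exposed for 72 h without renewal, and viability was read by alamar blue resorufin fluorescence.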

[8] = UKN4_HCS_LUHMES_cell_viability: Viability Assessment in the University of Konstanz (UKN) Leist Lab Neurite Outgrowth Assay in human LUHMES cells (UKN4) (AID 2284232)
In short: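 LUHMES precursors differentiated 2 days, replated at 30000 cells/well without cAMP/GDNF, then compound-treated 24 h. Viability from Hoechst H-33342 and calcein-AM live staining (30 min) by high-content fluorescence imaging; bidirectional fit versus DMSO.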

[9] = UKN2_HCS_IMR90_cell_viability: Viability Assessment in the University of Konstanz (UKN) Leist Lab Neural Crest Cell Migration Assay in human induced IMR90 Pluripotent Stem Cells (UKN2) (AID 2284233);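 note: viability of neural crest cells differentiated from IMR90 iPSC measured by calcein-AM fluorescence imaging; cells exposed to compound for 24 h after a 24 h migration phase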
In short: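 Human IMR90-derived neural crest cells were allowed to migrate for 24 h into a cell-free zone, then exposed to test chemicals for 24 h. Calcein-AM and Hoechst staining with high-content imaging gave viability, analysed against DMSO baseline.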

[10] = IUF_NPC2c_oligodendrocyte_migration_120hr: Leibniz Research Institute for Environmental Medicine (IUF) 120-hour Neural Progenitor Cell Migration Assay for Oligodendrocyte Migration (NPC2c) (AID 2284297)
In short: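 Read-out is the mean distance of O4-positive oligodendrocytes from the sphere core edge at 120 h, normalized to radial glia migration and fitted in the gain direction against DMSO. Spheres of primary human neural progenitors differentiated on laminin under continuous compound exposure.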

[11] = IUF_NPC2a_radial_glia_migration_120hr: Leibniz Research Institute for Environmental Medicine (IUF) 120-hour Neural Progenitor Cell Migration Assay for Radial Glia Migration (NPC2a) (AID 2284298)
In short: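 Readout: distance in um from sphere core edge to migration-area edge, derived from Hoechst nuclei density with a threshold-defined polynomial boundary. Spheres: hNPC, GW 16-19, 0.3 mm, on PDL/laminin; exposure 5 days; DMSO is baseline.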

[12] = IUF_NPC2b_neuronal_migration_120hr: Leibniz Research Institute for Environmental Medicine (IUF) 120-hour Neural Progenitor Cell Migration Assay for Neuron Migration (NPC2b) (AID 2284300)
In short: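 Read-out is mean distance from sphere edge to each TUBB3-positive neuron at 120 h, expressed relative to radial glia migration distance and to DMSO baseline. Single 0.3 mm human NPC spheres differentiated on laminin under continuous compound exposure.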

[13] = IUF_NPC3_neuronal_differentiation_120hr: Leibniz Research Institute for Environmental Medicine (IUF) 120-hour Neuronal Differentiation Assay (NPC3) (AID 2284301)
In short: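 Single 0.3 mm neurospheres from human fetal cortex were plated in differentiation medium containing test compound. Medium was half-replaced on day 3. After 120 h cells were fixed, immunostained and imaged, and neuronal fraction was scored against DMSO control.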

[14] = IUF_NPC4_neurite_length_120hr: Leibniz Research Institute for Environmental Medicine (IUF) 120-hour Neuronal Morphology Assay for Neurite Length (NPC4) (AID 2284302)
In short: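 Read-out is mean neurite length in µm of TUBB3-positive neurons, skeletonized from high-content fluorescence images after 120 h. Single 0.3 mm primary human neural progenitor spheres differentiated on poly-D-lysine/laminin under continuous compound exposure; DMSO was baseline.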

[15] = IUF_NPC5_oligodendrocyte_differentiation_120hr: Leibniz Research Institute for Environmental Medicine (IUF) 120-hour Oligodendrocyte Differentiation Assay (NPC5) (AID 2284304; active = hit-call score of the fitted dose curve at least 0.9, where 1 is the maximum;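 note: primary human fetal neural progenitor spheres plated to migrate and differentiate; share of O4-positive cells among Hoechst nuclei found by CNN image analysis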)
In short: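 Oligodendrocyte differentiation was scored after 120 h as the O4-positive share of Hoechst-stained nuclei across the neurosphere migration area, using a trained convolutional neural network on high-content fluorescence images. Human fetal neural progenitor spheres were dosed from day 0, normalised to DMSO.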

[16] = IUF_NPC4_neurite_area_120hr: Leibniz Research Institute for Environmental Medicine (IUF) 120-hour Neuronal Morphology Assay for Neurite Area (NPC4) (AID 2284305; active = hit-call score of the fitted dose curve at least 0.9, where 1 is the maximum)
In short: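 Neurite area is read out as the mean pixel area, excluding nuclei, of skeletonized TUBB3-positive neurons imaged after 120 h. Primary human neural progenitor spheres differentiated on poly-D-lysine/laminin with compound present from day 0. Activity was referenced to DMSO controls.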

[17] = IUF_NPC2-5_cytotoxicity_72hr: Cytotoxicity Assessment at 72 hours in the Leibniz Research Institute for Environmental Medicine (IUF) Neural Progenitor Cell Migration and Differentiation Assay for Cytotoxicity (NPC2-5) (AID 2284306; active = hit-call score of the fitted dose curve at least 0.9, where 1 is the maximum;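 note: LDH release into supernatant measured by resorufin fluorescence marking membrane damage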)
In short: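 Membrane integrity loss was scored from fluorescence (RFU) of resorufin generated by LDH in culture supernatant, 72 h after dosing. Differentiating human progenitor spheres received seven serial compound concentrations alongside a solvent control.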

[18] = IUF_NPC2-5_cytotoxicity_120hr: Cytotoxicity Assessment at 120 hours in the Leibniz Research Institute for Environmental Medicine (IUF) Neural Progenitor Cell Migration and Differentiation Assay (NPC2-5) (AID 2284307; active = hit-call score of the fitted dose curve at least 0.9, where 1 is the maximum)
In short: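 Sphere plating starts differentiation and exposure together at day 0. Compound solution is half-replaced on day 3. At 120 h, medium supernatant is taken for an LDH membrane-integrity read based on resazurin reduction to resorufin fluorescence.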

[19] = IUF_NPC2-5_cell_number_120hr: Cell Number Assessment at 120 hours in the Leibniz Research Institute for Environmental Medicine (IUF) Neural Progenitor Cell Migration and Differentiation Assay (NPC2-5) (AID 2284308);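 note: count of Hoechst-stained nuclei in migration zone around plated human neural progenitor spheres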
In short: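 hNPC spheres, one per well, PDL/laminin, N2 medium, 37C, 5% CO2. Dosing day 0 → half-medium change with fresh compound day 3 → fix 120 h. Readout: Hoechst+ nuclei count, migration area; 7 concentrations plus solvent control.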

[20] = IUF_NPC2-5_viability_120hr: Viability Assessment at 120 hours in the Leibniz Research Institute for Environmental Medicine (IUF) Neural Progenitor Cell Migration and Differentiation Assay (NPC2-5) (AID 2284312)
In short: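 Alamar blue resorufin fluorescence read after 5 days of differentiation, with compound present from day 0 and replenished at day 3. Primary hNPC spheres on laminin-coated plates, 37C; seven concentrations plus solvent control, fitted against DMSO.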

[21] = IUF_NPC1_cytotoxicity_72hr: Cytotoxicity Assessment at 72 hours in the Leibniz Research Institute for Environmental Medicine (IUF) Neural Progenitor Cell Proliferation Assay (NPC1) (AID 2284332; active = hit-call score of the fitted dose curve at least 0.9, where 1 is the maximum;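 note: rising LDH signal means more cytotoxicity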)
In short: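 Human fetal neural progenitor spheres (0.3 mm) in EGF/FGF proliferation medium, 37C, exposed 72 h without renewal. LDH release in supernatant read by resorufin fluorescence; gain of signal scored relative to dynamic range.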

[22] = CCTE_Deisenroth_AIME_96WELL_CTox_Active: Cytotoxicity Assessment (CTOX) in CCTE's 96-well Estrogen Receptor Transactivation Assay with AIME metabolic competence (metabolism positive), Deisenroth Lab (AID 2284028; active = hit-call score of the fitted dose curve at least 0.9, where 1 is the maximum)
In short: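 Chemicals (0.002–200 uM) were first incubated 2 h with alginate-immobilized phenobarbital/beta-naphthoflavone-induced male rat liver S9; conditioned medium then went onto VM7Luc4E2 cells for 24 h, with viability read by protease-substrate fluorescence, fitted bidirectionally.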

[23] = CCTE_Deisenroth_AIME_96WELL_CTox_Inactive: Cytotoxicity Assessment (CTOX) in CCTE's 96-well Estrogen Receptor Transactivation Assay without AIME metabolic competence (metabolism negative), Deisenroth Lab (AID 2284029; active = hit-call score of the fitted dose curve at least 0.9, where 1 is the maximum)
In short: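 Chemicals (0.002 - 200 uM, 10 points) incubated 2 h with alginate-water microspheres (no S9), then medium moved onto VM7Luc4E2 cells for 24 h. Viability by protease-substrate cleavage to fluorescent probe; bidirectional fitting.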

[24] = CCTE_Harrill_HTTr_Apoptosis_PRF_DMEM_12hr: (Pilot) CCTE's 12-hour Apoptosis Assessment for the High-Throughput Transcriptomics (HTTr) Platform, in MCF-7 cells cultured in phenol red-free DMEM + 10% charcoal-stripped fetal bovine serum, Harrill Lab (AID 2283985)
In short: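 MCF-7 cells in phenol red-free DMEM with 10% charcoal-stripped FBS, eight-point dilution series, 12 h exposure. Caspase-3/7 activation imaged by high content imaging with CellEvent Green reagent; bidirectional fit vs DMSO.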

Measured: outcome

[O-][Cl+3]([O-])([O-])O
not listed: [22] | [23] | [24]
inactive: all other assays above

CCC(C)(C)c1cc(-n2nc3ccccc3n2)c(O)c(C(C)(C)CC)c1
inactive: [22] | [23]

CCC(C)(C)C(=O)O[C@H]1C[C@@H](C)C=C2C=C[C@H](C)[C@H](CC[C@@H]3C[C@@H](O)CC(=O)O3)[C@H]21
inactive: [24]
